“And” between values parts separate entries of the source, which are not always exact repeats. Equal values may be shown once. Compounds without any hit were thinned out: in the full panel of roughly 83,000, 20% have a hit.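 Note: values are percent growth. 100 is the growth of untreated cells, values between 100 and 0 indicate rising inhibition; between -100 and 0 indicates cell death.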 The source made the active and inactive calls. How the source made its calls: active means growth percent below 10; inactive means the rest.
System: MDA-MB-468 breast
Assay: NCI-60 one-dose screen, 48 h (100 = growth as untreated, 0 = no growth, -100 = all killed)
Conditions: 10 µM unless noted

| Structure (SMILES) | growth |
| --- | --- |
| N#CC1=C(N)Oc2c(ccc3cccnc23)C1c1ccccc1 (stereo unspecified) | -7.81% (active) |
| O=C(c1ccccc1)N(C(=O)c1ccccc1)N1CCCC1 | 108% (inactive) |
| OC(CNc1ccnc2cc(Cl)ccc12)CNc1ccnc2cc(Cl)ccc12 | -67.9% (active) |
| Cc1ccc(S(=O)(=O)NNC(=O)/C(=C\c2ccc(Cl)cc2)c2nc3ccccc3s2)cc1 | 111% (inactive) |
| FC(F)(F)c1cccc(-c2nnn(Cc3cc(-c4cccc(Cl)c4)no3)n2)c1 | 102% (inactive) |
| Cc1ncsc1CCO | 99.2% (inactive) and 107% (inactive) |
| Cn1cc(-c2csc(-c3cn(CCO)c4ccc(F)cc34)n2)c2cccnc21 | -16.5% (active) |
| Cc1nc2cc(Nc3nc(Cl)nc(Nc4ccc(F)cc4)n3)ccc2n1Cc1ccccc1 | 76.2% (inactive) |
| C=C1C(=O)O[C@H]2[C@H]1CC/C(COC(=O)OC/C1=C/CC[C@@]3(C)O[C@H]3[C@H]3OC(=O)[C@@H](CN(C)C)[C@@H]3CC1)=C\CC[C@@]1(C)O[C@@H]21 | -14% (active) |
| CCOC(=O)C(=O)C(C(=O)OCC)c1ccccc1 (stereo unspecified) | 111% (inactive) |
| CN(C)c1ccc2[nH]c3c(C(N)=O)cc(=O)c(=O)c=3oc2c1 | 59.2% (inactive) |
| CC(c1ccccc1)n1ccnc1CO (stereo unspecified) | 101% (inactive) |
| O=C1Nc2ccc(C(=O)O)c(O)c2C1=O | 108% (inactive) |
| COc1cc(C(=O)Oc2ccccc2OC(=O)c2cc(OC)c(OC)c(OC)c2)cc(OC)c1OC | 105% (inactive) |
| CC(C)=CCC[C@](C)(O)[C@H]1CC[C@]2(C)[C@@H]1CC[C@@H]1[C@@]3(C)Cc4nccnc4C(C)(C)[C@@H]3CC[C@]12C | 69.4% (inactive) |
| COc1ccc(NC(=O)CSc2nnc(-c3ccc4nc(-c5ccc(OC)c(OC)c5)[nH]c4c3)o2)cc1OC | 92.7% (inactive) |
| Cn1cc(-c2cc(N)n3nc(-c4cn(C)c5ccc(F)cc45)cc3n2)c2cc(F)ccc21 | 12.3% (inactive) |
| CCOC(=O)C1=C(C)c2ccc(OC)c(OC)c2C1 | 99.4% (inactive) |

| Structure (SMILES) | growth |
| --- | --- |
| COc1ccc(C(=O)Nc2nc(-c3ccc(Cl)cc3)cs2)cc1 | 95.9% (inactive) |
| C#Cc1ccc(-n2c(/C=C/c3cc(OC)c(OC)c(OC)c3)nc3ncccc3c2=O)cc1 | 3.92% (active) |
| [Cu+].[NH-][C@H]1C[N-]C(=O)[C@H]([C@H]2CCN=C(N)N2)[N-]C(=O)/C(=C\NC(N)=O)[N-]C(=O)[C@H](CNC(=O)C[C@@H](N)CCCN)[N-]C(=O)[C@H](CO)[N-]C1=O | 96.2% (inactive) |
| CCOC(=O)c1c(C)c2c(n1C)CSc1cc(C(=O)c3ccccc3)c(=O)[nH]c1-2 | 96.6% [100 µM] (inactive) |
| CCN1/C(=C/C=C/c2n(-c3ccccc3)c3ccc(-c4nc5ccccc5s4)cc3[n+]2CC)N(c2ccccc2)c2ccc(-c3nc4ccccc4s3)cc21 | 8.94% (active) |
| CC(C)C(=O)Nc1ccc(-c2nc(-c3cccc(O)c3)c(-c3ccnc(Br)c3)[nH]2)cc1 | 15.1% (inactive) |
| CN1CCN(Cc2ccc(NC(=O)c3cncc(C#Cc4ncc5cnccn45)c3)cc2C(F)(F)F)CC1 | 86.7% (inactive) |
| COc1cc(F)c(/C=C/c2cc(/C=C/c3cc(OC)c(OC)cc3F)n(-c3cc(F)cc(F)c3)n2)cc1OC | -37.6% (active) |
| COc1cc(C2N=C(NNc3ccccc3)NC(C)=C2C(C)=O)ccc1O (stereo unspecified) | 93.3% (inactive) |
| O=C(CSc1nccc(Nc2cccc3ccccc23)n1)c1ccc(Cl)cc1 | 98.5% (inactive) |
| O=C1CCC(NC(=S)Nc2ccccc2)N1 (stereo unspecified) | 112% (inactive) |
| COc1ccc2c(c1)CCNC21C(=O)Nc2c(Br)cc(Br)cc21 (stereo unspecified) | 137% (inactive) |
| C=CCC(=O)N[C@H](/C=C/C(=O)O)Cc1ccc(-c2cc(Cl)cc(Cl)c2)cc1 | 101% (inactive) |
| COc1ccc2[nH]cc(-c3nc(-c4c[nH]c5ccncc45)cs3)c2c1 | -33.9% (active) |
| COc1cc(NC(=O)COc2cc(C)nc3ccc(OC)cc23)cc(OC)c1 | 76.3% (inactive) |
| COc1ccc2c(c1)oc1c(C)c3c(c(C)c12)C(=O)N(N)C3=O | 59.7% (inactive) |
| CCOC(=O)/C=C/c1ccc([N+](=O)[O-])o1 | 53.6% (inactive) |
| COc1ccc(S(=O)(=O)NCCCNc2nccc(-c3[nH]c(-c4ccccc4)nc3-c3ccc(Cl)c(O)c3)n2)cc1 | 78.3% (inactive) |
